Assay results from PubChem BioAssay (NCI).
Compounds without any hit were thinned out: in the full panel of roughly 83,000, 20% have a hit.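 Treatment: one concentration, 48 hours, 96-well format. Scoring: percent growth, with anything below 10 considered active.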 Values without a mark were called inactive. Activity calls are given as the source filed them.

system: DU-145 prostate; assay: NCI-60 one-dose screen, 48 h (100 = growth as untreated, 0 = no growth, -100 = all killed); conditions: 10 µM unless noted

**Q.** Which growth does the source give for `COc1cc(-c2nc(SCCC(C)C)nc(Nc3ccccc3)c2C#N)cc(OC)c1OC` here?
**A.** 97.1%

**Q.** With `O=C(N/N=C\c1cc(Cl)ccc1O)N/N=C/c1cc(Cl)ccc1O` as the molecule, how does the growth read?
**A.** 87.4%

**Q.** With `Cc1ccc(S(=O)(=O)Oc2ccc([N+](=O)[O-])cc2[N+](=O)[O-])cc1` as the molecule, how does the growth read?
**A.** 116%

**Q.** Which growth does the source give for `COCCCNc1nc(NC(=O)c2cc(OC)cc(OC)c2)cc(-c2cccnc2)n1` here?
**A.** 101%

**Q.** `CC1(C)CC[C@]2(C(=O)O)CC[C@]3(C)C(=CC[C@@H]4[C@@]5(C)C/C(=C/c6ccco6)C(=O)C(C)(C)[C@@H]5CC[C@]43C)[C@@H]2C1` was tested. Which growth did it give?
**A.** -45% [100 µM] (active)

**Q.** Which growth does the source give for `O=C(N=c1n(-c2ccccc2)nc2n1CCN2C1=NCCN1)c1ccc(Cl)cc1` here?
**A.** 95.7%

system: K-562 leukemia; assay: as above; conditions: 10 µM unless noted

**Q.** For `CC1=CCc2ccccc21`, which growth is on record?
**A.** 94.1%

**Q.** Which growth does the source give for `O=C1Nc2ccccc2/C1=C/C(=O)c1ccc(N2CCCCC2)cc1` here?
**A.** 68.2%

**Q.** `COc1ccc2nc3c(cc2c1)C(=O)CC(c1ccccc1)C3` (centres undefined) was tested. Which growth did it give?
**A.** 13.2%

**Q.** For `Oc1ccc(N=Nc2nccs2)c(O)c1`, which growth is on record?
**A.** 44%

**Q.** `Cc1cc(-c2ccc(N=Nc3c(S(=O)(=O)O)cc4cc(S(=O)(=O)O)cc(N)c4c3O)c(C)c2)ccc1N=Nc1cc(S(=O)(=O)O)c2ccccc2c1O` was tested. Which growth did it give?
**A.** 98%

**Q.** `C#CCNC(=O)CC[C@]1(C)[C@H]2CC[C@@H]3[C@@H]([C@@](C)(O)CCC=C(C)C)CC[C@@]3(C)[C@]2(C)CC[C@H]1C(=C)C` was tested. Which growth did it give?
**A.** 5.99% [100 µM] (active)

**Q.** `CC(=O)Nc1ccc2nc3ccc(NC(C)=O)cc3[n+](-c3ccccc3)c2c1` was tested. Which growth did it give?
**A.** 57.1%

**Q.** For `CCN(CC)CCCCCCNc1cccc2cc(Br)cnc12`, which growth is on record?
**A.** -27.8% (active)

**Q.** `COc1ccc(NC(=S)NNc2ccc(-c3ccc(OC)c(OC)c3)nn2)cc1` was tested. Which growth did it give?
**A.** 104%

**Q.** Which growth does the source give for `O=[N+]([O-])c1cc([N+](=O)[O-])c(NN=C(c2ccc(O)cc2)c2ccc(O)cc2)cc1Cl` here?
**A.** 101%

**Q.** With `CC(C)C1=NOC(=O)C1=Cc1cn(-c2ccccc2)nc1-c1cccc([N+](=O)[O-])c1` as the molecule, how does the growth read?
**A.** 33.4%

**Q.** For `C=C(C)[C@@H]1CC[C@]2(C(=O)NCCNCCNCCN)CC[C@]3(C)[C@H](CC[C@@H]4[C@@]5(C)CC[C@H](O)C(C)(C)[C@@H]5CC[C@]43C)[C@@H]12`, which growth is on record?
**A.** -15.8% [100 µM] (active)

**Q.** `O=C1COCCN1c1ccc(Nc2nc(Cl)nc(N3CCOCC3)n2)cc1` was tested. Which growth did it give?
**A.** 100%

**Q.** With `Cn1cc(-c2noc(-c3cn(C)c4ncc(F)cc34)n2)c2cc(Br)ccc21` as the molecule, how does the growth read?
**A.** 86.6%

**Q.** With `CC1(C)NCCC[C@]2(C)[C@H]3C=CC4=C5C[C@](C)(CO)CC[C@]5(C)CC[C@@]4(C)[C@]3(C)CC[C@@H]12` as the molecule, how does the growth read?
**A.** -25.4% [100 µM] (active)

**Q.** How did the growth turn out when `CCCC(NC(=O)OCc1ccccc1)C(=O)O` (centres undefined) was run?
**A.** 107%

**Q.** Which growth does the source give for `CC(C)C1=NOC(=O)C1=Cc1cn(-c2ccccc2)nc1-c1ccc(Cl)cc1` here?
**A.** 42.8%

**Q.** Which growth does the source give for `COc1cc(OC)cc(C(=O)Nc2cc(-c3cccnc3)nc(NCCCN3CCOCC3)n2)c1` here?
**A.** 74.1%

**Q.** `Brc1ccc2c(c1)CN(C1CCCCC1)CO2` was tested. Which growth did it give?
**A.** 89.7%

**Q.** For `CC/C=C(\C)C(CCC)(CN=O)C(=O)OCC` (centres undefined), which growth is on record?
**A.** 114%

**Q.** For `O=C(Nc1ccc(F)cc1)c1ccccc1`, which growth is on record?
**A.** 103%

**Q.** How did the growth turn out when `O=C(O)c1cccc(CN2CCN(c3cc4c(cc3F)c(=O)c(C(=O)O)cn4C3CC3)CC2)c1O` was run?
**A.** 102%

**Q.** With `COC(=O)c1c(C)[nH]c(/C=C2\N=C(c3ccc[nH]3)C=C2OC)c1C` as the molecule, how does the growth read?
**A.** 4.3% (active)

**Q.** How did the growth turn out when `C=CCCC1(C)NC(=O)NC1=O` (centres undefined) was run?
**A.** 83.3%

**Q.** Which growth does the source give for `O=[N+]([O-])c1cccc(N=NNc2cccc([N+](=O)[O-])c2)c1` here?
**A.** 103%

**Q.** For `Cc1ccc(N)c(O)c1`, which growth is on record?
**A.** 94.3%

**Q.** `CCN(CC)c1ccc2cc(NC(=O)OCCNC(=O)CCNC(=O)[C@H](CC(C)C)NC(=O)C(C)(C)NC(=O)C(C)(C)NC(=O)[C@H](CC(C)C)NC(=O)CCNC(=O)C(C)(C)NC(=O)[C@H](CC(C)C)NC(=O)CCNC(=O)[C@@](C)(CC)NC(=O)[C@H](C)NC(=O)CCNC(=O)C(C)(C)NC(=O)[C@H](C)NC(=O)[C@@H]3CCCN3C(=O)[C@@](C)(CC)NC(=O)[C@H](Cc3ccccc3)NC(=O)C3CCCN3C(=O)C(C)(C)NC(=O)C3CCCN3C(=O)C(C)(C)NC(C)=O)c(=O)oc2c1` (some centres undefined) was tested. Which growth did it give?
**A.** -59.5% (active)

**Q.** Which growth does the source give for `COC(=O)[C@]12CCC(C)(C)C[C@H]1C1=CC[C@@H]3[C@@]4(C)C/C(=C/c5cccnc5)C(=O)C(C)(C)[C@@H]4CC[C@@]3(C)[C@]1(C)CC2` here?
**A.** 5.39% [100 µM] (active)
